Source: PubChem BioAssay AID1521 (The Scripps Research Institute Molecular Screening Center, 2009)
This is one part of the list. Active and inactive are the calls of the source.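 The calls were made as follows: active = mean inhibition above the hit cutoff derived in the earlier primary screen (cut at about 25% in these data); inactive = the rest.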

Assay: viability loss in Ba/F3 EpoR-JAK2V617F cells, confirmation, JAK2V617F inhibitor project, cell-based, luminescence, triplicate (AID 1521);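 also: 0% = DMSO-treated cells and 100% = JAK inhibitor I control wells; higher means lower luminescence from reduced cell ATP and viability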
Conditions: CellTiter-Glo luminescence, at 5.6 µM, hits give high values

CN(C)CC1Oc2ccccc2OC1(O)c1ccccc1 (stereo unspecified)
inhibition: 98.7% (active)
